Bioassay records deposited in PubChem BioAssay by National Center for Advancing Translational Sciences (NCATS).
Luciferase inh = inhibitors of firefly (Photinus pyralis) luciferase. 76,000 tested, 2.5% active. P08659. Potency, µM (top dose mostly 115 µM), most hits filed as inhibitors. AID 1347043. purified P. pyralis luciferase, luminescence, biochemical; also: nearly all actives have a fitted effect of over 65% in size
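Luminescence read by CCD imager after adding enzyme (10nM final) to wells holding compound, titrated in qHTS. Substrates 10uM each D-luciferin and ATP; buffer 50mM Tris acetate pH 7.5, 10mM Mg acetate, Tween-20, BSA.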
NPR1 antag = antagonists of human natriuretic peptide receptor Npr1; P16066; 76,000 tested, 1.6% active; Potency, µM (highest dose often 46.3 µM), hits mostly inhibitors; HEK293 hNpr1 GloSensor cGMP, ANP-stimulated luminescence; calls by dose curve; also: nearly all actives have a fitted effect of over 60% in size
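Compound pre-incubated 30 min at room temperature on GloSensor-loaded HEK293 cells stably carrying hNpr1 and the pGS-40F cGMP biosensor. Stimulation uses hNppA at 0.1 nM final; luminescence is taken at baseline and 20 min post-agonist.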
3T3 cytotox = cytotoxic compounds in NIH 3T3 cells; NIH 3T3 viability, CellTiter-Glo ATP luminescence, 48-72 h; Potency, µM (series often up to 96.7 µM), usual class: inhibitors; 94,000 tested, 4.3% active; also: nearly all actives have a fitted effect of over 55% in size
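Viability of NIH 3T3 cells after 48 or 72 hr compound treatment at 37 °C was assessed by CellTiter-Glo, with luminescence imaged following a 10 min room-temperature step.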
HEK cytotox = HEK 293 cell cytotoxicity. HEK 293 viability, ATP luminescence (CellTiter-Glo), 48-72 h. Potency, µM (top dose mostly 115 µM), most hits filed as inhibitors. 94,000 tested, 6.6% active; also: nearly all actives have a fitted effect of over 60% in size
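HEK 293 cells at 250 cells/well were exposed to compounds by pintool transfer for 48 or 72 hr at 37 degree Celsius, 5% CO2. Viability was read as ATP-coupled luminescence with CellTiter-Glo after 10 min at room temperature.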
Each line names hits and unclear results; the compound was inactive in the other large screens. In the library only some 11% were active in any assay of this set; here they are far more common. Unless noted, calls follow the shape of the dose curve; as a rule, active = well fitted curve in the direction sought with a large enough effect; inconclusive = small, poorly fitted or top-dose-only effect, or another doubt; inactive = no such curve, though single readings can be large; an effect the other way counts as inactive or inconclusive.

O=C(Cc1ccc(F)cc1)N1CCN(c2ccnc3ccnn23)CC1	HEK cytotox inconclusive (no result: Luciferase inh, NPR1 antag)
CCCn1cc(-c2ccnc(NC3CCN(Cc4ccccn4)CC3)n2)c(C)n1	3T3 cytotox inconclusive, HEK cytotox 28µM
O=C(c1ccccc1F)N1CCC2(CC1)CC(=O)N(c1ccccc1)c1ccccc1O2	3T3 cytotox inconclusive, HEK cytotox 79µM
COc1cccc(-c2cccc(C(=O)N3CCCC3C(=O)N3CCN(c4ncccn4)CC3)c2)c1 (stereo not drawn)	none (no result: Luciferase inh, NPR1 antag)
C[C@@H]1C(=O)O[C@H]2[C@H]1CC[C@@]1(C)Cc3sc(NC(=O)CN(C)C)nc3[C@@H](C)[C@H]21	Luciferase inh 3.16µM, NPR1 antag 15.8µM
CC(=O)Nc1ccccc1-c1c(C)nn2c1N(CCC(C)C)CCC2	3T3 cytotox inconclusive, HEK cytotox inconclusive
COC[C@@]12CN(Cc3ccc(C(=O)O)cc3)C[C@@H]1C(C)(C)COc1ccc(OC)cc12	3T3 cytotox inconclusive (no result: Luciferase inh, NPR1 antag)
COc1ccc(-c2cc(N3CCCC(NC(=O)c4ccc(C)s4)C3)n[nH]2)cc1 (stereo not drawn)	Luciferase inh 28.2µM, 3T3 cytotox inconclusive, HEK cytotox inconclusive
O=C(Nc1ccc2ncnc(N3CCCCC3)c2c1)c1ccsc1	3T3 cytotox 25.1µM, HEK cytotox 39.8µM
O=C(Cc1ccccc1)N1CCC2(CC1)CN(c1ccccc1)C2=O	3T3 cytotox inconclusive, HEK cytotox 35µM (no result: Luciferase inh, NPR1 antag)
Cc1cc(=O)n(CC(=O)Nc2ccc(C(C)C)cc2)c(N2CCc3ccccc3C2)n1	3T3 cytotox 25µM, HEK cytotox inconclusive
Cc1cn2nc(C(=O)NC3CCCCC3)cc2c(N2CCCC2)n1	none
CN1c2cc(C(=O)N3CCN(c4ccccc4)CC3)ccc2C(=O)N2CCCCC21 (stereo not drawn)	HEK cytotox inconclusive
OCCC#Cc1ccc(CN2CCC(CO)(Cc3ccccc3Cl)CC2)cc1	3T3 cytotox inconclusive, HEK cytotox inconclusive
O=C(Nc1ccccc1)N[C@H]1CO[C@H]2[C@@H]1OC[C@H]2OC(=O)Nc1ccc(Oc2ccccc2)cc1	Luciferase inh inconclusive, NPR1 antag 7.9µM, 3T3 cytotox inconclusive, HEK cytotox inconclusive
Cc1ccccc1C(=O)N1CCN(CCn2nc3n(c2=O)CCCC3)CC1	none (no result: Luciferase inh, NPR1 antag)
COc1ccc(-c2ccc3ncc(Nc4cccnc4OC)n3n2)cc1OC	HEK cytotox 14.1µM
COc1ccc(-c2cc(N3CCCN(C(=O)c4ccc5[nH]ccc5c4)CC3)n[nH]2)cc1	Luciferase inh inconclusive, 3T3 cytotox inconclusive, HEK cytotox inconclusive
CN1CCN(Cc2cn3c(=O)n(C)cc(-c4cccc(OC(F)(F)F)c4)c3n2)CC1	3T3 cytotox inconclusive, HEK cytotox inconclusive
N#Cc1ccc(C2c3nc[nH]c3CCN2Cc2ccc3ccccc3n2)cc1 (stereo not drawn)	3T3 cytotox inconclusive, HEK cytotox inconclusive
O=c1c2c(CO)c(-c3ccc(F)cc3)nn2ccn1Cc1ccc(F)cc1	NPR1 antag inconclusive, HEK cytotox inconclusive
COc1cc(OC)c(CNC(=O)c2c(C)noc2-c2cccs2)c(OC)c1	3T3 cytotox inconclusive, HEK cytotox 79.4µM
CCOc1ccccc1C(=O)N1CCCC2(C1)NC(=O)N(Cc1ccc(Cl)cc1)C2=O (stereo not drawn)	3T3 cytotox inconclusive, HEK cytotox 79.4µM
O=C(NCC1CCCCC1)C1CCN(c2nccc(Nc3ccccc3Cl)n2)CC1	3T3 cytotox 32µM, HEK cytotox 35µM (no result: Luciferase inh, NPR1 antag)
COc1ccccc1CN1Cc2cc(NC(=O)c3ccc4c(c3)OCO4)ccc2OC(C)C1=O (stereo not drawn)	3T3 cytotox inconclusive, HEK cytotox 39.8µM
O=C(CCN1CCn2nc(CO)cc2C1)Nc1nnc(C2CC2)s1	none
COc1ccc(CN2C(=O)[C@@H]3C[C@@H](CN3C(C)C)Oc3ccccc32)cc1	none
COc1ccccc1OCCNC(=O)c1c(-c2ccccc2)cc(=O)n2c1CCC2	none (no result: Luciferase inh, NPR1 antag)
Cc1nn(-c2ccccc2)c2c1C(C)N(C1CN(C(=O)NC3CCCC3)C1)C2=O (stereo not drawn)	3T3 cytotox 28.2µM, HEK cytotox inconclusive (no result: Luciferase inh, NPR1 antag)
Cc1cc(=O)n(CC(=O)NCc2ccccc2Br)c(N2CCc3ccccc3C2)n1	3T3 cytotox inconclusive, HEK cytotox 40µM
COc1ccc(-c2cccc(C(=O)N3CCOCC3)c2)nn1	none (no result: Luciferase inh, NPR1 antag)
CC(C)C[C@@H]1N[C@H](C(=O)NC2CCCC2)Cc2cn(Cc3nccn3C)c3cccc1c23	3T3 cytotox 89.1µM, HEK cytotox 39.8µM
COc1ccc(-c2noc([C@@H]3CCCN3C(=O)c3cc(F)cc(F)c3)n2)cc1OC	3T3 cytotox inconclusive, HEK cytotox inconclusive
CCn1cc(-c2ccc(C)cc2)cc1C(=O)N1CCC(C)CC1	3T3 cytotox inconclusive, HEK cytotox inconclusive
COCCN1Cc2ccc(Nc3cccnc3)nc2C(C)(C(=O)Nc2ccccc2C)C1 (stereo not drawn)	Luciferase inh 63µM, 3T3 cytotox inconclusive, HEK cytotox inconclusive
CCCCCNC(=O)C1CCCN1Cc1ccc(-c2cccc(OC)c2)cc1 (stereo not drawn)	3T3 cytotox 39.8µM, HEK cytotox 22.4µM (no result: Luciferase inh, NPR1 antag)
CC(C)[C@@H]1C[C@@H]2C[C@@H](NC3CCCC3)C[C@]2(c2ccccc2)CO1	3T3 cytotox inconclusive (no result: Luciferase inh, NPR1 antag)
